Where a name gives a salt, the structure may show the parent alone.

Consider 40 compounds from the supplement of paper PMC9950053.

For the experiment, the system named is Danio rerio larvae (5 dpf). Description: habituation (activity change first vs second 5 min of 1-s interval sound, period 17) minus DMSO control (percentage points); higher = larger habituation measure than DMSO larvae. Conditions: 10 µM; exposure time: 3 h pre-incubation + 3 h imaging. The procedure: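 Wild-type 5 dpf zebrafish larvae (n=48 per drug, 96-well plates, 28.5 °C) were exposed to Tocris FDA-approved library compounds at 10 µM (0.1% DMSO) for 3 h before and 3 h during imaging. Images were taken every 6 s during visual (moving coloured lines) and acoustic stimuli, and larvae were tracked with the DeepLabCut-based Z-LaP Tracker. Each behavioural measure is the treated-group mean minus the DMSO vehicle control mean (n=844), in percentage points. This mapping covers compounds with 4-character plate codes.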
As for `CC(C)(C)NC(=O)[C@@H]1C[C@@H]2CCCC[C@@H]2CN1C[C@@H](O)[C@H](Cc1ccccc1)NC(=O)[C@H](CC(N)=O)NC(=O)c1ccc2ccccc2n1` [Saquinavir mesylate], the habituation is -0.527.
As to `COc1cc2ncnc(Nc3ccc(F)c(Cl)c3)c2cc1OCCCN1CCOCC1` [Iressa], the habituation was 1.15.
With `C[C@]12CCC(=O)C=C1CC[C@@H]1[C@@H]2[C@@H](O)C[C@@]2(C)[C@H]1CC[C@]2(O)C(=O)CO` [Hydrocortisone], the habituation was found to be 4.44.
As to `CC(=O)O[C@]1(C(C)=O)CC[C@H]2[C@@H]3C=C(C)C4=CC(=O)CC[C@]4(C)[C@H]3CC[C@@]21C` [Megestrol Acetate], the habituation was -3.62.
Turning to `C/C(O)=C(\C#N)C(=O)Nc1ccc(C(F)(F)F)cc1` [Teriflunomide], the habituation was -2.85.
In the case of `CCOC(=O)C1=C(COCCN)NC(C)=C(C(=O)OC)C1c1ccccc1Cl` (stereo not given) [Amlodipine besylate], the habituation was -2.71.
As to `C[C@]12CC[C@@H]3c4ccc(O)cc4C[C@@H](CCCCCCCCC[S+]([O-])CCCC(F)(F)C(F)(F)F)[C@H]3[C@@H]1CC[C@@H]2O` (stereo not given in full), the habituation was -2.02.
For `Nc1ccn([C@@H]2O[C@H](CO)[C@@H](O)C2(F)F)c(=O)n1` [Gemcitabine hydrochloride], the habituation is -1.55.
Then `Nc1ncn([C@H]2C[C@H](O)[C@@H](CO)O2)c(=O)n1` [Decitabine], with 7.42; and `O=C1CCc2cc(OCCCCc3nnnn3C3CCCCC3)ccc2N1` [Cilostazol], with 0.0793.
Consider `O=C(Nc1c(Cl)cncc1Cl)c1ccc(OC(F)F)c(OCC2CC2)c1` [Roflumilast], for which the habituation is -2.44.
For `CN1CCN2c3ncccc3Cc3ccccc3C2C1` (stereo not given) [Mirtazapine], the habituation was -1.26.
For `CCN(CC)CCNC(=O)c1c(C)[nH]c(/C=C2\C(=O)Nc3ccc(F)cc32)c1C` [Sunitinib malate], the habituation was 5.06.
`CN1CCN(CCCN2c3ccccc3Sc3ccc(Cl)cc32)CC1` [Prochlorperazine dimaleate]: the habituation is -8.1.
Regarding `CC/C(=C(\c1ccccc1)c1ccc(OCCN(C)C)cc1)c1ccccc1` [Tamoxifen citrate], the habituation is -7.1.
`CC(CCc1ccc(O)cc1)NCCc1ccc(O)c(O)c1` (stereo not given) [Dobutamine hydrochloride]: the habituation stood at 3.31.
As to `Nc1cc(N2CCCCC2)nc(N)[n+]1[O-]` [Minoxidil], the habituation came out at 7.65.
Then `CC(C)n1c(/C=C/C(O)CC(O)CC(=O)O)c(-c2ccc(F)cc2)c2ccccc21` (stereo not given) [Fluvastatin sodium], with 2.02.
On to `Nc1nc2c(ncn2COCCO)c(=O)[nH]1` [Acyclovir], for which the habituation worked out at 2.18.
`NS(=O)(=O)Cc1noc2ccccc12` [Zonisamide]: the habituation was 1.66.
On to `CCCc1nc2c(C)cc(-c3nc4ccccc4n3C)cc2n1Cc1ccc(-c2ccccc2C(=O)O)cc1` [Telmisartan], for which the habituation was -1.73.
Regarding `CN1CCC[C@@H]1Cc1c[nH]c2ccc(CCS(=O)(=O)c3ccccc3)cc12` [Eletriptan hydrobromide], the habituation stood at 7.41.
`CCc1ccc(CCOc2ccc(CC3SC(=O)NC3=O)cc2)nc1` (stereo not given) [Pioglitazone hydrochloride]: the habituation amounted to 0.765.
For `Cc1cccc(C)c1OCC(C)N` (stereo not given) [Mexiletine hydrochloride], the habituation worked out at 6.36.
Consider `CN1CC[C@@H](NC(=O)Nc2ccc(C#N)cc2)C[C@@H]1c1nc2ccccc2[nH]1`, for which the habituation was -0.504.
Turning to `O=C(O)c1cc(/N=N/c2ccc(S(=O)(=O)Nc3ccccn3)cc2)ccc1O` [Sulfasalazine], the habituation came to 1.27.
For the compound `CN(CCOc1ccc(NS(C)(=O)=O)cc1)CCc1ccc(NS(C)(=O)=O)cc1` [Dofetilide], the habituation is 5.62.
Then `CCN(Cc1ccncc1)C(=O)C(CO)c1ccccc1` (stereo not given) [Tropicamide], with 2.39.
`CS(=O)(=O)CCNCc1ccc(-c2ccc3ncnc(Nc4ccc(OCc5cccc(F)c5)c(Cl)c4)c3c2)o1` [Lapatinib]: the habituation was -1.33.
As to `CC1(C)O[C@@H]2[C@@H](CO[C@@]3(COS(N)(=O)=O)OC(C)(C)O[C@@H]23)O1` [Topiramate], the habituation was -1.06.
In the case of `CN(C)CC/C=C1/c2ccccc2COc2ccc(CC(=O)O)cc21` [Olopatadine hydrochloride], the habituation is -0.266.
With `CCOC(=O)[C@H](CCc1ccccc1)N[C@H]1CCc2ccccc2N(CC(=O)O)C1=O` [Benazepril hydrochloride], the habituation came to 1.78.
For the compound `CN1CCC[C@@H]1CCO[C@](C)(c1ccccc1)c1ccc(Cl)cc1` [Clemastine fumarate], the habituation was -6.62.
With `COc1ccc(Cl)cc1C(=O)NCCc1ccc(S(=O)(=O)NC(=O)NC2CCCCC2)cc1` [Glibenclamide], the habituation amounted to 0.59.
In the case of `COc1cccc2c1C(=O)c1c(O)c3c(c(O)c1C2=O)C[C@@](O)(C(=O)CO)C[C@@H]3O[C@H]1C[C@H](N)[C@H](O)[C@H](C)O1` [Doxorubicin hydrochloride], the habituation was determined as 0.248.
As to `CC(=O)O[C@H]1C(=O)[C@@]2(C)[C@H]([C@H](OC(=O)c3ccccc3)[C@]3(O)C[C@H](OC(=O)[C@H](O)[C@@H](NC(=O)c4ccccc4)c4ccccc4)C(C)=C1C3(C)C)[C@]1(OC(C)=O)CO[C@@H]1C[C@@H]2O` [Taxol], the habituation is -3.28.
For the compound `CN1CC(=O)N2[C@H](c3ccc4c(c3)OCO4)c3[nH]c4ccccc4c3C[C@@H]2C1=O` [Tadalafil], the habituation was -0.158.
Consider `CCCCCCCCc1ccc(CCC(N)(CO)CO)cc1`, for which the habituation is -0.454.
Then `Clc1ccc(COC(Cn2ccnc2)c2ccc(Cl)cc2Cl)c(Cl)c1` (stereo not given) [Miconazole nitrate], with -11.4; and `N[C@@H]1[C@H]2CN(c3nc4c(cc3F)c(=O)c(C(=O)O)cn4-c3ccc(F)cc3F)C[C@@H]12` [Trovafloxacin mesylate], with -4.07.
